Reference: PubChem BioAssay (NCI)
This is part of a sample that, as a whole, favours compounds with a hit. Of some 83,000 tested, about 20% had one in any assay.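 Single-concentration screen, 48 h exposure, 96-well plates. Endpoint: percent growth. Below 10 = active.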 Unmarked numbers belong to inactive results. Active and inactive are the calls of the source.

How the values were obtained:
Test in all cases: NCI-60 one-dose screen, 48 h (100 = growth as untreated, 0 = no growth, -100 = all killed)
NCI-H23 lung = conditions: 10 µM unless noted
NCI-H322M lung = conditions: 10 µM unless noted
HOP-62 NSCLC = conditions: 10 µM unless noted
NCI-H522 lung = conditions: 10 µM unless noted
COLO 205 colon = conditions: 10 µM
MALME-3M melanoma = conditions: 10 µM unless noted
SF-295 CNS = conditions: 10 µM unless noted
U251 CNS = conditions: 10 µM unless noted
SK-MEL-2 melanoma = conditions: 10 µM unless noted
EKVX NSCLC = conditions: 10 µM unless noted
SN12C renal = conditions: 10 µM unless noted
ACHN renal = conditions: 10 µM unless noted
A498 renal = conditions: 10 µM unless noted
CCRF-CEM leukemia = conditions: 10 µM unless noted
RPMI-8226 leukemia = conditions: 10 µM unless noted
IGROV1 ovarian = conditions: 10 µM
HS 578T breast = conditions: 10 µM unless noted
K-562 leukemia = conditions: 10 µM unless noted

| SMILES | growth (NCI-H23 lung) | growth (NCI-H322M lung) | growth (HOP-62 NSCLC) | growth (NCI-H522 lung) | growth (COLO 205 colon) | growth (MALME-3M melanoma) | growth (SF-295 CNS) | growth (U251 CNS) | growth (SK-MEL-2 melanoma) | growth (EKVX NSCLC) | growth (SN12C renal) | growth (ACHN renal) | growth (A498 renal) | growth (CCRF-CEM leukemia) | growth (RPMI-8226 leukemia) | growth (IGROV1 ovarian) | growth (HS 578T breast) | growth (K-562 leukemia) |
| --- | --- | --- | --- | --- | --- | --- | --- | --- | --- | --- | --- | --- | --- | --- | --- | --- | --- | --- |
| COc1cc(C2CC(=O)Nc3nc(N)[se]c32)c(OC)c2c1OCO2 (centres undefined) | 99.7% | 22.6% | 32.7% | 99.1% | 112% | 102% | 6.71% (active) | 48% | 101% | 94.4% | 97.3% | 99.1% | 102% | 104% | 119% | 83.6% | 91.2% |  |
| Oc1c(Br)cc(Br)cc1Br.[Cu+2] | 104% | 88.3% | 121% | 88.7% | 108% | 86.4% | 97.6% | 110% |  |  |  |  | 106% | 101% |  | 105% | 109% | 107% |
| CCN1CC2(CN(CC)C1=S)C(=O)NC(=O)NC2=O | 98.9% | 107% | 90.1% | 84.7% | 115% | 103% | 95.1% | 97.7% | 99% | 99% | 107% |  | 112% | 101% | 100% |  | 104% | 87.5% |
| CCCCOC(=O)c1ccccc1C(=O)O.CCCCOC(=O)c1ccccc1C(=O)O.[Cu+2] | 107% | 104% | 127% | 95% | 101% | 83.3% |  |  | 117% |  |  | 112% | 105% | 108% |  | 122% | 97.3% | 96.2% |
